SARS 3CLpro inh: SARS-CoV 3CLpro protease inhibition; recombinant SARS-CoV 3CLpro, quenched FRET peptide cleavage; inhibition, % at 6 µM; 0.14% of 290,000 active; in the data active = inhibition above about 12%
DUSP3 inh: DUSP3 (human) phosphatase inhibition; recombinant VHR phosphatase, pNPP absorbance; inhibition, % at 13.3 µM; 0.52% of 290,000 active; in the data active = inhibition above about 50%
Target sequence (P51452 whole entry, looked up): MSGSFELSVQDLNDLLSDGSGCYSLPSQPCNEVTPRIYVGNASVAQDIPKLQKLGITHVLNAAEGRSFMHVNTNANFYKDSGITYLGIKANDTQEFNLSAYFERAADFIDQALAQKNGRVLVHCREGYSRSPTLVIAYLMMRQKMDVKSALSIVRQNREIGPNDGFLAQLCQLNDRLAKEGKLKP
CCHF vOTU inh: blocks the CCHF virus ovarian tumor domain protease; 0.55% of 370,000 active; inhibition, % at 11.5 µM; AID 651958; CCHFV vOTU protease, Pep-AMC fluorescence; in the data active = inhibition above about 30%
SSB-PriA inh: K. pneumoniae PriA-SSBct interaction inhibition; inhibition, % at 33 µM; AlphaScreen SSBct-PriA binding, biotinylated peptide; AID 1272365; 0.6% of 430,000 active; in the data active = inhibition mostly above about 37%, no sharp cut-off; inactive = mostly below about 20%
RecA intein inh: blocks M. tuberculosis RecA intein splicing. cell-free RecA intein splicing, fluorescence. inhibition, % (no concentration beside the values). 0.75% of 290,000 active. AID 2221; in the data active = inhibition above about 30%
Numbers stand for hits; - = inactive; . = no result shown; ! = a repeat was not active. This is a sample that favours compounds with a hit; in the whole collection about 1.7% have one here.

SMILES	SARS 3CLpro inh	DUSP3 inh	CCHF vOTU inh	SSB-PriA inh	RecA intein inh
COc1ccc(Br)cc1/C=N/n1c(C)nc2ccccc2c1=O	-	58	-	.	-
O=C(COc1ccc(Cl)cc1)N1CCN(c2ccc(-n3cccc3)nn2)CC1	.	.	.	-	.
Cc1ccc(Nc2cc(C)nc3c(C)c(C)cc([N+](=O)[O-])c23)cc1	.	.	.	66.0	.
CCOC(=O)Cc1csc(NC(=O)c2ccc(N3CCCCC3)nn2)n1	.	.	.	-	.
Cc1cc(Nc2ccccc2)c2c([N+](=O)[O-])c(C)cc(C)c2n1	-	-	-	-	-
CC1=CC(C)(C)Nc2ccccc21	-	-	-	53!	-
COC(=O)c1ccc(S(=O)(=O)NCc2ccc(C(=O)c3cccs3)s2)cc1	.	.	.	-	.
O=C(Nc1ccc([N+](=O)[O-])cc1)Nc1ccc2c3c(cccc13)CC2	.	.	.	38	.
CCc1ccc2[nH]c(=O)c(C3C(C#N)=C(N)Oc4c3ccc3cccnc43)cc2c1 (centres undefined)	-	-	-	-	-
COc1cc(NC(=O)CSc2ccc(-c3ccccn3)nn2)cc(OC)c1	-	-	-	78	-
Cc1ccc(NCc2ccc(O)c3ncccc23)cc1	-	-	-	-	-
COc1ccc(OC)c(-c2cc(C(=O)NCC#CCOc3ccc4c(c3)OCO4)n(C)n2)c1	.	.	.	53	.
Clc1cccc(-c2ccc(/C=N/n3cnnc3)o2)c1Cl	-	-	-	.	-
O=C(NCCn1ccnc1C1CC1)Nc1cccs1	.	.	.	-	.
Fc1ccc(NC(=S)Nc2ccc3nccnc3c2)cc1	-	-	-	45	-
O=C(Nc1ccc(OC(F)(F)C(F)(F)C(F)(F)C(F)(F)F)cc1)c1ccncc1	.	.	.	-	.
CCn1nc(NS(=O)(=O)c2ccccc2[N+](=O)[O-])c2cc3ccc(C)cc3nc21	-	-	.	-	-
CCC(=O)Nc1nnc(SCc2cc(=O)c(OC(=O)c3cccs3)co2)s1	.	.	.	-	.
O=C(CSc1ccc(-c2ccccn2)nn1)Nc1ccccc1C(F)(F)F	.	.	.	69	.
CCCN1CCCc2cc(CCNS(=O)(=O)c3ccc(F)c(C)c3)ccc21	.	.	.	59	.
CCN(CC)c1ccc(C=NNS(=O)(=O)c2ccc(C)c([N+](=O)[O-])c2)cc1	.	.	.	39.3	.
Cc1ccc([C@@H](O)CN)cc1	.	.	.	-	.
COC(=O)c1ccc(C(=O)Nc2ccc(N)cc2N)cc1	-	-	-	39.6	-
C=CCn1c(Sc2nc3ccccc3o2)nc2c1c(=O)[nH]c(=O)n2C	.	.	.	-	.
CN(C)[C@@H]1C(=O)C(C(=O)NCN2CCCC2)=C(O)[C@@]2(O)C(=O)C3=C(O)c4c(O)cccc4[C@@](C)(O)C3CC12 (some centres undefined)	-	66	.	.	-
SMILES	SARS 3CLpro inh	DUSP3 inh	CCHF vOTU inh	SSB-PriA inh	RecA intein inh
COc1ccccc1Nc1c2c(nc3ccc(N)cc13)CCCC2	-	-	-	53	-
COc1cnc(-c2ccccn2)nc1Oc1ccc(F)cc1F	-	-	-	53	-
Cc1ccc(-c2ccc(OCC(=O)NCCC(=O)O)cc2)cc1	.	.	.	-	.
COc1cc2c(cc1OC)[C@H](COc1ccc(F)cc1)N(C(=O)Cc1cccc3ccccc13)CC2	.	.	.	-	.
CCC(C)(C)c1ccc(OCCCC(=O)Nc2ccc(Cl)c(NC(=O)CC(=O)C(C)(C)C)c2)c(C(C)(C)CC)c1	.	.	.	-	.
Cc1ccc(Nc2ccc(S(=O)(=O)N3CCOCC3)cc2[N+](=O)[O-])c(C)c1	-	-	-	51	-
Cc1ccc(S(=O)(=O)Nc2nc3ccc(S(C)(=O)=O)cc3s2)cc1	-	-	-	39.7	-
COc1ccccc1OCC#CCNS(=O)(=O)c1ccc(OC(F)(F)F)cc1	.	.	.	-	.
CCC(C)NC(=O)Nc1ccccc1C (centres undefined)	-	52	-	-	-
Cc1cc(C(=O)N2CCC(Cc3n[nH]c(=O)n3-c3ccccc3F)CC2)c(C)o1	.	.	.	-	.
Cc1cccc(CCNS(=O)(=O)c2ccc3c(c2)oc(=O)n3C)c1	-	-	-	-	-
COc1ccc(CC(=O)Nc2nc3ccccc3[nH]2)cc1	-	-	-	-	-
CCCN1CCCc2cc(CCNC(=O)C(=O)Nc3ccc(C)c(C)c3)ccc21	.	.	.	-	.
CC(C)(C)NC(=O)CN(C(=O)CCC(=O)Nc1nccs1)c1ccc(F)c(Cl)c1	-	53	-	-	-
CCn1cccc(-c2nnc(SCC(=O)Nc3cc(OC)ccc3OC)n2C)c1=O	.	.	.	-	.
Cc1nn(C(=O)c2cccnc2)c(C)c1Sc1ccc(Br)cc1	-	-	.	-	43.8
O=C(Nc1ccc2ncccc2c1)c1cccc(Br)c1	-	-	-	-	-
CCN(C(=O)CSc1nnc(CNc2cccc(OC)c2)n1C1CCCCC1)C1CCS(=O)(=O)C1 (centres undefined)	-	55	-	-	-
CS(=O)(=O)N(Cc1ccc(C(=O)Nc2ccccc2Sc2ccccc2)cc1)c1ccccc1	13	-	-	-	-
COc1ccc(NC(=O)c2c(-c3c(F)cccc3Cl)noc2C)cc1[N+](=O)[O-]	.	.	.	66	.
CCc1[nH]nc(C(=O)N2CCCC(C(=O)c3cccc(C(F)(F)F)c3)C2)c1C (centres undefined)	-	52	-	-	-
CCN(CC)CCN(C(=O)Cc1cccc2ccccc12)c1nc2cc3c(cc2s1)OCO3	.	.	.	35	.
CC1CCCC(C)N1CCCNC(=O)c1ccc2c(c1)NC(=O)c1ccccc1S2 (centres undefined)	-	58	-	-	-
O=C(OCc1cc(-c2ccc(Cl)cc2)on1)c1cc(-c2ccco2)on1	.	.	.	-	.
CC(C)(CCl)C(=O)Nc1ccc(OC(F)(F)F)cc1	-	-	-	-	-
SMILES	SARS 3CLpro inh	DUSP3 inh	CCHF vOTU inh	SSB-PriA inh	RecA intein inh
CN1Cc2cc(C(=O)c3cc(Cl)cc(CSc4ncccn4)c3O)cnc2NC1=O	-	56.3	.	.	-
Cc1cc(C)n(-c2cc(NC(=O)Cn3cncn3)ncn2)n1	.	.	.	-	.
CCCc1ccc(C2C3=C(CC(C)(C)CC3=O)NC3=C2C(=O)c2ccccc23)cc1 (centres undefined)	-	-	-	47	-
C/C(=N\NC(=O)c1nnn(-c2nonc2N)c1CN(C)c1ccccc1)c1ccccc1O	-	-	-	.	-
CCc1ccc(Nc2ccc(S(=O)(=O)N3CCOCC3)cc2[N+](=O)[O-])cc1	-	-	-	61	-
Cn1cc(-c2ccco2)nc1CCNC(=O)c1ccccc1Br	.	.	.	-	.
Fc1ccc(N2CCN(C3=Nc4cccc5cccc3c45)CC2)cc1	-	-	-	44	-
O=C(Cc1csc(NC(=O)c2ccco2)n1)NCCc1ccc(Cl)cc1	.	.	.	-	.
CCCCn1c(NS(=O)(=O)c2ccc(F)cc2)c(S(=O)(=O)c2ccc(C)cc2)c2nc3ccccc3nc21	.	.	.	56.0	.
COc1ccc(Cc2nnc(SCC(=O)Nc3cccc(C(F)(F)F)c3)n2-n2cccc2)cc1	.	.	.	-	.
CCCCCCCCN1C(=O)[C@@H](CC(=O)NCc2ccccc2)C[C@@]2(C(=O)OC)C1=C[C@H](C1CCCC1)O[C@@H]2C	.	.	-	.	.
CC1(C)CC(=O)C2=C(C1)NC1=C(C(=O)c3ccccc31)C2c1ccc(O)cc1 (centres undefined)	-	-	-	50	-
CC(C(=O)NCc1cccnc1)c1ccc([N+](=O)[O-])cc1 (centres undefined)	-	52	-	-	-
COc1cc(Nc2c(C#N)cnc3ccc(C)cc23)cc(OC)c1OC	.	.	.	-	.
CCOc1ccc(N2CC(C(=O)Nc3ccc(S(=O)(=O)N4CCCC4)cc3)CC2=O)cc1 (centres undefined)	-	55	-	-	-
Cc1cc(C)nc(Sc2ccc(C=O)cc2[N+](=O)[O-])n1	-	-	-	-	-

Screening results (PubChem)
